# According to ChEMBL document CHEMBL3988442, “University of Dundee, Small-Polar-MMV Screening Library” (2021):
# For some of these results: Entries with a potency or affinity are not part of this list.
# Tests used:
# Parameters in all cases: scale not given: direction of the effect not stated beside the values
# [1] = target: Protein translocase subunit SecA (Escherichia coli (strain K12)) (UniProt P10408); experiment: Assay to Identify E. coli SecA ATPase Inhibitors; assay type: functional; settings: 30 µM
# [2] = target: T1, Ubiquitin-activating enzyme e1, putative (Leishmania donovani (strain BPK282A1)) (UniProt E9BSI1); experiment: Leishmania donovani Ubiquitin Activating Enzyme (LdE1); assay type: functional; settings: 30 µM
# T1 sequence (whole entry): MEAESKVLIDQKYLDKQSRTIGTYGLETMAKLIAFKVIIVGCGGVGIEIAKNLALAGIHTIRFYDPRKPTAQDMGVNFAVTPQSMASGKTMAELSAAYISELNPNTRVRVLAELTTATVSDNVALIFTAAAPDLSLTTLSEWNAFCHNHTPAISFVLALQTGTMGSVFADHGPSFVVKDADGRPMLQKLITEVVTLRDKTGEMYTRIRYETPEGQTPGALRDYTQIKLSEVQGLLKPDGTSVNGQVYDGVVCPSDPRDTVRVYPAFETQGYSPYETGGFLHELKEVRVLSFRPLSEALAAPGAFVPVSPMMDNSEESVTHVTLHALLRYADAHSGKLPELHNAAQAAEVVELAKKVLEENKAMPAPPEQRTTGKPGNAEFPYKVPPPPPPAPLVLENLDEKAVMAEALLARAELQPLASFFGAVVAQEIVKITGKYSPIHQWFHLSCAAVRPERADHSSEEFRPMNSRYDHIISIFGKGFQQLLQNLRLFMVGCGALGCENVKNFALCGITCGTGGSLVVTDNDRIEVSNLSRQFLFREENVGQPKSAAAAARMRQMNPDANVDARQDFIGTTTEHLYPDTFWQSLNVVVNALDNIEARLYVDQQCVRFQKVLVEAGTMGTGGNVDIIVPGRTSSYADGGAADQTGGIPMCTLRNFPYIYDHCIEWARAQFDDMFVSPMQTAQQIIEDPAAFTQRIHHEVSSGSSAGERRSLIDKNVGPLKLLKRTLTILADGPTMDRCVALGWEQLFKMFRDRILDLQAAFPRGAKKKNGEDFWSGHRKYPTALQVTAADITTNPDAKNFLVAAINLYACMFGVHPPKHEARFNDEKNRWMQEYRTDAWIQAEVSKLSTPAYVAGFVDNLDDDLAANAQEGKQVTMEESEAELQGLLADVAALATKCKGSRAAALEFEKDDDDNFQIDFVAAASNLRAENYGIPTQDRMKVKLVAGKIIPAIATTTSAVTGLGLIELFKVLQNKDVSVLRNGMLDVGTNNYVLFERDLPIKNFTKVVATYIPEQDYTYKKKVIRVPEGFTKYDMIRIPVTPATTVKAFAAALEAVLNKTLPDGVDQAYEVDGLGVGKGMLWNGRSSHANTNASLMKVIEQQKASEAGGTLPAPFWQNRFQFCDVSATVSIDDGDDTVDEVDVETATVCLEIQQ
# [3] = target: AMP-activated protein kinase, AMPK (Homo sapiens) (UniProt P54646+O43741+P54619+Q9UGJ0+Q9Y478+Q13131+Q9UGI9); experiment: AMP-dependent Kinase enzyme assay. An in vitro enzyme assay that detects ADP turnover that is directly proportional to AMPK activity. This uses naive AMPK that is activated during the assay with MK-8722; assay type: functional; settings: 30 µM
# [4] = target: Sialic acid-binding Ig-like lectin 9 (Homo sapiens) (UniProt Q9Y336); experiment: Hs-Siglec9 ALPHAscreen SOP 20170721; settings: 10 µM
# Trypanosoma cruzi = experiment: Trypanosoma cruzi phosphomannomutase and mannose-1-phosphate guanylyltransferase assay; assay type: functional; settings: 10 µM
# [5] = target: T2, Arginase-2, mitochondrial (Homo sapiens) (UniProt P78540); experiment: in vitro enzyme assay to detect the production of urea directly proportional to the activity of Arginase II; assay type: functional; settings: 33.3 µM; also: in the data most compounds retested in dose-response had high values
# T2 sequence (whole entry): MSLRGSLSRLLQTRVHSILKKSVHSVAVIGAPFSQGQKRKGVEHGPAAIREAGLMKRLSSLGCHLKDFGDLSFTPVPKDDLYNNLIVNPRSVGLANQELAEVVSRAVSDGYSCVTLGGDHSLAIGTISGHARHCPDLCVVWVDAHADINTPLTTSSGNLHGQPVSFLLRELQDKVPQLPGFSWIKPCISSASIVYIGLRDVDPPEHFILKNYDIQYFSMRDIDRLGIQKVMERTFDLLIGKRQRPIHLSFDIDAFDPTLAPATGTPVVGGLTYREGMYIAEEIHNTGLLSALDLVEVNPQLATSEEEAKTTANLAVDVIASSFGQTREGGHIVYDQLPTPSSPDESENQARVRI
# [6] = target: T3, Proteasome subunit beta (Trypanosoma cruzi) (UniProt O96673); experiment: Trypanosoma cruzi proteasome chymotrypsin-like activity (TcProtChymo) assay.; also: in the data most compounds retested in dose-response had high values; assay type: functional; settings: 9.37 µM
# T3 sequence (whole entry): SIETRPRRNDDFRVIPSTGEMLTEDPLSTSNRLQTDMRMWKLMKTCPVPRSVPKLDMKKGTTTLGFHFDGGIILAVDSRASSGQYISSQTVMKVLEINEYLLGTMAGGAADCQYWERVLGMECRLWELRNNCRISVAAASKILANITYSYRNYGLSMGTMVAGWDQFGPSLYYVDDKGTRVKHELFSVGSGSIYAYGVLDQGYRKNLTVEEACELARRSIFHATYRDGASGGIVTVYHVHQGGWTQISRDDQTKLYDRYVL
# Homo sapiens = species on record: Homo sapiens; experiment: To identify inhibition of the IFN signalling (Jak-Stat) pathway via expression of an eGFP reporter gene under the control of an IFN-stimulated response element (ISRE) containing MxA promoter.; assay type: functional; settings: 30 µM
# [7] = target: T4, Tyrosyl-tRNA synthetase, putative (Trypanosoma cruzi (strain CL Brener)) (UniProt Q4DSP6); experiment: Trypanosoma cruzi tyrosyl tRNA synthetase (TcYRS) _High Tyrosine SOP; assay type: functional; settings: 30 µM; also: in the data most compounds retested in dose-response had high values
# T4 sequence (whole entry): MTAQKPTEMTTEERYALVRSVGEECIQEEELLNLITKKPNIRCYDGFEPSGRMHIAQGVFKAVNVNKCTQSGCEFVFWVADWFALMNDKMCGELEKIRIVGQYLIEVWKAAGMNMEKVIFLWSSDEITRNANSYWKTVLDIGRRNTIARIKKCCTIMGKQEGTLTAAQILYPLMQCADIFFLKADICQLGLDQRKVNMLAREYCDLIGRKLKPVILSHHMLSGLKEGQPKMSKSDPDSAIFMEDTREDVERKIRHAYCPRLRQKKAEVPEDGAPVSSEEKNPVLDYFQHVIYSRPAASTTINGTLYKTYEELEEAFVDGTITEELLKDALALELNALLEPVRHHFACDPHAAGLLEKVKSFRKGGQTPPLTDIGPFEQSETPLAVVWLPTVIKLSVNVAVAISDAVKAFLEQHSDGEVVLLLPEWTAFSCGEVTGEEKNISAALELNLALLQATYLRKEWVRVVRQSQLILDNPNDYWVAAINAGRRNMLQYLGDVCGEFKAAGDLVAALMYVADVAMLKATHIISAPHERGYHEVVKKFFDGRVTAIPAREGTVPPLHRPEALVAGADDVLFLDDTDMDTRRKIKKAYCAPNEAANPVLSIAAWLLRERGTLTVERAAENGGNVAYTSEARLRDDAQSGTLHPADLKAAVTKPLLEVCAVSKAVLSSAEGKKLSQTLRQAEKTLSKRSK
# [8] = target: T4, Tyrosyl-tRNA synthetase, putative (Trypanosoma cruzi (strain CL Brener)); experiment: Trypanosoma cruzi tyrosyl tRNA synthetase (TcYRS) SOP; assay type: functional; settings: 30 µM
# [9] = target: Chromo domain-containing protein 1 (Saccharomyces cerevisiae (strain ATCC 204508 / S288c) (Baker's yeast)) (UniProt P32657); experiment: ScCHD-1 Enzyme Inhibition Assay; assay type: functional; settings: 30 µM; also: in the data most compounds retested in dose-response had high values
# Chain of Chromo domain-containing protein 1 (Saccharomyces cerevisiae (strain ATCC 204508 / S288c) (Baker's yeast)) (P32657 whole entry, the tested form may be a part): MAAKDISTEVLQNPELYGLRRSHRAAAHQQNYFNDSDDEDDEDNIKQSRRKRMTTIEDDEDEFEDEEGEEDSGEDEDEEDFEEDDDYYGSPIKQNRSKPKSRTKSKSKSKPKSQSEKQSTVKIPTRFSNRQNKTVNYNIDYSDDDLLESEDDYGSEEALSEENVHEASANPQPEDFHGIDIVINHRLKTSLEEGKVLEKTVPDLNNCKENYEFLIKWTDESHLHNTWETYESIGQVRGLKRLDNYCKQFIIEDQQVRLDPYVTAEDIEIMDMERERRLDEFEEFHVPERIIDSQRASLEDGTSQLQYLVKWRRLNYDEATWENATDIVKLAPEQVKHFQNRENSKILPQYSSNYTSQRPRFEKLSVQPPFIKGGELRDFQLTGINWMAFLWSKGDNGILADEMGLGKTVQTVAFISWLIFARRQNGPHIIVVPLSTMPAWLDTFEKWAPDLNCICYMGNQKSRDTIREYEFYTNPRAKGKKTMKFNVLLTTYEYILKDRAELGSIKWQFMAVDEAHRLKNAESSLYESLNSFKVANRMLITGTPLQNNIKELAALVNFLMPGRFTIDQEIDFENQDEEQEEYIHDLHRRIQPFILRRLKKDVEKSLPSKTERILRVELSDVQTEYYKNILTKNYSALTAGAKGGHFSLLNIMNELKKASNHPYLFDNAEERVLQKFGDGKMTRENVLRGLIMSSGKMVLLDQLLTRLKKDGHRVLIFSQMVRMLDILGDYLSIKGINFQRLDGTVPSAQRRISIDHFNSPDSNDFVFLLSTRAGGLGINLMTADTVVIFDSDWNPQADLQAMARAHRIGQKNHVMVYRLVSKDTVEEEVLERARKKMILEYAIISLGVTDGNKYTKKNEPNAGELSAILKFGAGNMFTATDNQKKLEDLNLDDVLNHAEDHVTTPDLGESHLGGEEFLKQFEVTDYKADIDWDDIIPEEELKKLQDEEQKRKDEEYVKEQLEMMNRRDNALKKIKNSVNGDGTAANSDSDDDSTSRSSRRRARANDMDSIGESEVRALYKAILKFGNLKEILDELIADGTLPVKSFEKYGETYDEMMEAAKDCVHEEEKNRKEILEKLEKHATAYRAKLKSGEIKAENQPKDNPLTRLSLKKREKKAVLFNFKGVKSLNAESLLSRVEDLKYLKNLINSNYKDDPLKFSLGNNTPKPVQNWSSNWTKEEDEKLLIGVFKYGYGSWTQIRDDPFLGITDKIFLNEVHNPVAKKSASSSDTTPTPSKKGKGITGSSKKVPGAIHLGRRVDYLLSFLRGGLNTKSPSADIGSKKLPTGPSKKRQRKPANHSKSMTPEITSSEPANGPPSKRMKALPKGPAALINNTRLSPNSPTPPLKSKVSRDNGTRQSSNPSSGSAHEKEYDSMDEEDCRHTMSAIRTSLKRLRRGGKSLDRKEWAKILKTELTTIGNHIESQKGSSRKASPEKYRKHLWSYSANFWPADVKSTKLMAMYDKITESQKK
# Chain of Sialic acid-binding Ig-like lectin 9 (Homo sapiens) (Q9Y336 whole entry): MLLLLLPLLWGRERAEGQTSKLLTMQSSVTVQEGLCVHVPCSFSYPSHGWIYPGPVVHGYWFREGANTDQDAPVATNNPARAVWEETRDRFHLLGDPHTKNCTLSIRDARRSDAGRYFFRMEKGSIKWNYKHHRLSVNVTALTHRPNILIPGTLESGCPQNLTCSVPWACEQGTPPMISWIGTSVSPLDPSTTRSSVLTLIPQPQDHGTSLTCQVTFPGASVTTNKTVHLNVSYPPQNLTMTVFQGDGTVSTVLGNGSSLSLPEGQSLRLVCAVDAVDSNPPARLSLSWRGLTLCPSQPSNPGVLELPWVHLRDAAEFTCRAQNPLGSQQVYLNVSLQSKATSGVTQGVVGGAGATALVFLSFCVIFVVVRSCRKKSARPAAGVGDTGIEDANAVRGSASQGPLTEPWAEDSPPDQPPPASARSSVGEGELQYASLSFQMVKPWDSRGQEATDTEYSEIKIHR
# Chain of Protein translocase subunit SecA (Escherichia coli (strain K12)) (P10408 whole entry): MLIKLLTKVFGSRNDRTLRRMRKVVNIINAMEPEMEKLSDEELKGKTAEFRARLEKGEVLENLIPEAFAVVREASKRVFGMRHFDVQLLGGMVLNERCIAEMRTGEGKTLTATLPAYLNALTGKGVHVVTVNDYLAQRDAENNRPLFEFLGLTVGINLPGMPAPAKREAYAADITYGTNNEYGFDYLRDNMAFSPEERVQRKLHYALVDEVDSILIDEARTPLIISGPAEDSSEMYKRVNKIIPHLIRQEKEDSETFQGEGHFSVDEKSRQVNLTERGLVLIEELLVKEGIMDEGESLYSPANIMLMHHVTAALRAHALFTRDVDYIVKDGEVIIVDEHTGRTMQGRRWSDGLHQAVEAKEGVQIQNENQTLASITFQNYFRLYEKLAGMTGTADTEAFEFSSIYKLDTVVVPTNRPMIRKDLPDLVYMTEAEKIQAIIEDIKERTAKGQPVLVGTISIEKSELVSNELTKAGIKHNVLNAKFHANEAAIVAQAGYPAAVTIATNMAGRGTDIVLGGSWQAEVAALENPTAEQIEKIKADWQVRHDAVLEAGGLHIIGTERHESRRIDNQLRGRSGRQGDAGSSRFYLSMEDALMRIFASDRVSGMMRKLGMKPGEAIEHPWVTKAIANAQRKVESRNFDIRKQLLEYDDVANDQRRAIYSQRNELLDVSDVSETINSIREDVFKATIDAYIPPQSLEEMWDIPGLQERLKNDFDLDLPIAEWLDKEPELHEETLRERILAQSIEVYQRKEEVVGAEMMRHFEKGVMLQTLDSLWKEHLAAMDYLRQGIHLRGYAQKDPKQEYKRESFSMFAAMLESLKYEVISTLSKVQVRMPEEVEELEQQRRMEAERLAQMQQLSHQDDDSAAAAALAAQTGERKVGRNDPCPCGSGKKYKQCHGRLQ
SMILES,Percent Effect [1] [%],Percent Effect [2] [%],Percent Effect [3] [%],Percent Effect [4] [%],Percent Effect (Trypanosoma cruzi) [%],Percent Effect [5] [%],Percent Effect [6] [%],Percent Effect (Homo sapiens) [%],Percent Effect [7] [%],Percent Effect [8] [%],Percent Effect [9] [%]
CCN1CCN(CC(O)c2ccc(OC(F)(F)F)cc2)CC1 (stereo not given),-9.59,16.2,-17.6,27.4,9.34,-19.6,9.73,0.571,6.4,18.5,-20.3
O=C(c1cscn1)N1CCC2(CCN(Cc3nccs3)C2)CC1,-1.95,2.7,2.22,3.97,0.293,-6.05,16.4,-17.2,1.08,5.13,5.03
CC(C)C(=O)N1CCN(Cc2cc(-c3ccncc3)nn2C)CC1,-5.03,12.2,-0.905,1.54,3.75,-3.48,8.89,0.905,-5.38,11.7,-13.7
COCC1COCCC12CCN(CCc1ccccc1)CC2 (stereo not given),-4.75,2.7,0.285,0.939,6.84,-3.33,16.5,1.25,6.93,8.54,0.841
COc1ccc(CNC(=O)NC2CCC(O)CC2)c(C(F)(F)F)c1 (stereo not given),-1.24,-9.72,-2.59,-9.45,-4.57,1.32,14,-1.15,3.16,2.56,-2.64
Cc1cccc(C2(NC(=O)CCN3C(=O)CCC3=O)CCCC2)c1,-5.83,12.7,-1.51,8.26,0.85,-2.28,4.83,0.0333,5.42,11.4,-4.64
COCc1nn(C(C)C)c2c1CCN(Cc1cccs1)C2,-0.481,11,1.5,8.32,0.198,-0.798,12.4,-11.8,7.29,16.1,-1.6
CC(C)c1nc(C2CCCN(C(=O)c3ccc4[nH]cnc4c3)C2)no1 (stereo not given),-9.93,18.2,-3.37,3.45,5.97,-5.26,12.5,10.7,5.71,2.35,-15.3
COc1ncnc2c1CCN(c1cc(C(F)(F)F)ncn1)CC2,-3.48,8,4.03,-3.21,-6.56,-57.5,6.67,20.9,-1.04,7.5,-7.82
Cc1oc(-c2ccco2)nc1CC(=O)N1CCC(C(O)C(F)(F)F)CC1 (stereo not given),-2.39,0,-2.68,2.74,6.76,-4.42,-5.58,-30,-0.952,9.41,-13.1
CC(=O)NCC(=O)N1Cc2nccn2CC(Cn2cccn2)C1 (stereo not given),-2.33,-2.7,5.56,-2.67,-5.38,1.59,18.6,3.41,5.41,7.69,-0.528
CCc1nccn1C1CCCN(C(=O)Cc2cn3ccccc3n2)C1 (stereo not given),-4.36,8.86,-1.52,-5.05,3.18,-1.5,13.2,17.9,-1.04,10.1,-29
Cc1cnc(C)c(N2CCN(Cc3ccc(-c4cc[nH]n4)o3)CC2)n1,-0.779,10.7,-20.1,21.3,5.94,7.29,22.7,32,7.1,16.1,-4.34
Cn1cccc1C(=O)N1CCc2ncc(Cn3cccn3)n2CC1,-5.21,10.7,-0.846,-1.04,2.32,-43.2,0.513,-2.01,2.08,2.5,-3.31
COCCN(Cc1ccc(F)cc1Cl)C(=O)c1cccc[n+]1[O-],-4.42,-1.39,3.97,-0.933,-1.65,6.18,12.3,-7.04,1.05,7.69,-2.92
Cc1ncnc2c1CCN(Cc1ccccn1)CC2,-2.86,-2.74,-0.577,1.97,-3.57,-0.798,1.46,-16.5,3.12,-1.24,5.72
CNC(=O)c1cc2c(nc1NCC1CC1)CCN(c1ccncn1)CC2,-4.02,1.33,11.9,4.48,-1.57,-4.05,9.61,35.2,1.06,0,-5.29
Cn1ncc2c(N3CCN(C(N)=O)CC3)nc(C3CCCC3)nc21,-1.31,1.39,27.7,-4.81,-7.29,0.883,18.4,25.9,1.05,-7.69,-4.35
Cc1cc(C)c2cc(CNCc3ccccc3)c3nn(C)c(=O)n3c2c1,-8.18,9.46,-1.18,8.69,2.96,-2.09,10.3,13.4,4.3,3.9,-30.5
CCn1nnc2c1C(COC)CN(Cc1ccsc1)C2 (stereo not given),-6.4,5.41,1.42,-2.12,-5.77,-2.73,10.2,-14.5,2.15,3.7,-3.53
